Here are results for 98 compounds from PubChem BioAssay AID598 (SRMLSC, 2007).

SMILES strings stand for the structures. Out of some 85,000 compounds screened, about 5,100 (6%) were called active. The entries come from a sample that favours actives as a whole. A number with no mark means an inactive call.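 The calls were made as follows: active = viability at or below 40%; inactive = viability above 40%.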

Broadly, the viability is a read-out of living cells in per cent, often relative to untreated cells.

This experiment can be described thus: H69AR cell viability reduction – human, 86K library, primary screen (AID 598).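 Also: multidrug resistant small cell line overexpressing MRP-1 efflux transporter; 100% = mean luminescence of untreated control wells.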 To be noted: H69AR lung tumor viability, ATP luminescence, 72 h; at 10 µM; hits give low values.
For `CC(C)C(=O)Nc1ccc2c(c1)oc1ccccc12`, the viability is 55.1%.

Regarding `CC(C)(C)c1ccc(NC(=O)NCc2ccco2)cc1`, the viability was 39.5% (active).

Take `Cc1cc(C(=O)OCC(=O)NCc2ccco2)c(C)n1-c1ccccc1`: the viability was 29.6% (active).

Consider `N#CCSc1nc2ccccc2c(=O)n1-c1ccccc1`, for which the viability was 77%.

For `CCOC(=O)Cn1c(N)c(C(=O)OC)sc1=S`, the viability is 105%.

Turning to `CCCNC(=O)CN(Cc1ccccc1F)S(=O)(=O)c1ccc(C)cc1`, the viability was 98.5%.

Take `Cc1cc(C)c2c(n1)nn1c(N3CCOCC3)cc(C)nc21`: the viability is 72.3%.

Regarding `COc1cccc(N(CC(=O)NCCSc2ccccn2)S(C)(=O)=O)c1`, the viability was 95.5%.

`COc1ccc(C)cc1N(C)C(=O)c1coc(=O)c2ccccc12`: the viability was 94.7%.

Regarding `NNC(=O)C1CCCn2c1nc1sc3c(c1c2=O)CCCC3` (stereo not drawn), the viability was 91.5%.

`COc1ccccc1N1CCN(C(=O)c2cc3c(-c4ccc(Cl)cc4)nn(C)c3s2)CC1`: the viability was 79.4%.

In the case of `CC(C)C(OC(=O)c1cccs1)C(=O)NC1CCCCC1` (stereo not drawn), the viability is 101%.

`Cc1[nH][nH]c(=O)c1N=Nc1ccccc1`: the viability is 91.5%.

As for `CCOCN(C(=O)Cn1c(C(C)O)nc2ccccc21)c1c(C)cccc1CC` (stereo not drawn), the viability was 62.8%.

`CC(=O)C1=C(C)NC(=O)NC1c1cc(Br)ccc1OCC#N` (stereo not drawn): the viability was 97.1%.

Regarding `O=C(CSc1nnc(-c2cccnc2)n1Cc1ccco1)c1ccc(Cl)cc1`, the viability was 95.3%.

Turning to `COc1cccc2cc(C(=O)N3CCN(C(=O)c4ccccc4)CC3)c(=O)oc12`, the viability was 89.3%.

For the compound `COC(=O)c1ccc(/C=N\n2c(C)nnc2C)cc1`, the viability was 99.6%.

For the compound `COC(=O)C(NC(C)=O)(Nc1nc2c(s1)CCCC2)C(F)(F)F` (stereo not drawn), the viability is 91.5%.

Take `O=C(CCCn1c(SCC(=O)c2ccc(F)cc2)nc2ccccc2c1=O)NCc1ccco1`: the viability is 58.2%.

In the case of `CC1CCCN(C(C(=O)Nc2ccc(C(C)C)cc2)c2ccc3c(c2)OCO3)C1` (stereo not drawn), the viability was 59.6%.

As to `O=C(Nc1ccccc1-c1nnn(CC(=O)N2CCCc3ccccc32)n1)c1cccc(Cl)c1`, the viability was 102%.

With `O=C1CCCc2nn(-c3ccccc3)nc21`, the viability is 87.6%.

In the case of `O=C(NCc1cccnc1)c1cn(-c2ccccc2)nc1-c1cccs1`, the viability was 9.99% (active).

For the compound `COc1cc(C)c(C(C)C)cc1S(=O)(=O)n1ccnc1`, the viability was 101%.

On to `CCC(C)NC(=O)CSC1=Nc2ccccc2C2=NC(CCC(=O)NCc3ccco3)C(=O)N12` (stereo not drawn), for which the viability was 90.7%.

Regarding `COc1ccc(C(C#N)Nc2ccc(C)cc2)cc1` (stereo not drawn), the viability was 89.5%.

`CC(=O)c1ccc(OCCN2CCOCC2)cc1`: the viability was 85.9%.

Take `Cc1cc(-n2nc(C)cc2C)n2nc(C)c(-c3ccccc3)c2n1`: the viability is 68.4%.

For `Oc1c(Cl)cc(Cl)c(Cl)c1Cc1c(O)c(Cl)cc(Cl)c1Cl`, the viability was 13.5% (active).

As to `OC(C#CCN1CCOCC1)(c1ccccc1)C1CCCCC1` (stereo not drawn), the viability is 79.2%.

For the compound `O=C(Nc1ccc2c(c1)CCC2)c1cccc(S(=O)(=O)N2CCN(c3ccc(F)cc3)CC2)c1`, the viability was 79.3%.

In the case of `CCC(=O)Nc1sc(C(=O)N2CCCCC2)c(C)c1C#N`, the viability was 96.9%.

In the case of `CCCCn1c(SCc2ncc(-c3ccccc3)o2)nc2cc(S(N)(=O)=O)ccc21`, the viability is 14% (active).

As to `O=C(NCCOc1ccccc1)c1ccccc1`, the viability was 91.4%.

In the case of `CCOC(=O)c1c(N=CN(C)C)c(C#N)c2n1CCCC2`, the viability is 90.8%.

Regarding `COc1ccc(OC)c(-n2nnnc2SCC(=O)Nc2cc(C)ccc2OC)c1`, the viability is 75.6%.

Take `Cc1ccnc(N2CCC(C(=O)NC3CCCCCC3)CC2)n1`: the viability was 77.9%.

Consider `C#CCN(N(C)c1ncc(C(F)(F)F)cc1Cl)S(=O)(=O)c1ccc2ccccc2c1`, for which the viability is 84%.

Regarding `COc1ccc(S(=O)(=O)N/N=C\c2ccc(OC)c(COc3ccc(C)cc3[N+](=O)[O-])c2)cc1`, the viability is 29.6% (active).

Take `Cc1cc(C)cc(N(CC(=O)Nc2c(C)n(C)n(-c3ccccc3)c2=O)S(C)(=O)=O)c1`: the viability was 93.1%.

Turning to `OC(COc1ccc2ccccc2c1)Cn1cncn1` (stereo not drawn), the viability is 88.4%.

In the case of `Nc1nonc1-c1nc2ccccc2n1Cc1ccc(F)cc1`, the viability is 18.4% (active).

Consider `CCOC(=O)C1=C(C)N=c2s/c(=C\C(=O)OC)c(=O)n2C1c1ccc(OC)cc1` (stereo not drawn), for which the viability is 10.6% (active).

With `O=C(c1ccco1)N1CCN(C(=O)C2CCCN(S(=O)(=O)c3cccc4nsnc34)C2)CC1` (stereo not drawn), the viability was 91.1%.

For the compound `CS(=O)(=O)N(CC(=O)N1CCN(c2ccc(F)cc2)CC1)C1CCCCC1`, the viability was 92%.

Regarding `COCCNc1nc(-n2nc(C)cc2C)nc2sc3c(c12)CCCC3`, the viability is 6.95% (active).

For the compound `CCn1cc(C(=O)NC2CCCCCC2)c(=O)c2cc(S(=O)(=O)N3CCCCC3)ccc21`, the viability was 30.1% (active).

For `CC(C)(C)c1ccc(C(=O)NCCC(=O)NCc2ccco2)cc1`, the viability is 87.7%.

Consider `CCCCN(CC)CCNC(=O)c1[nH]c(C)c(C(C)=O)c1C`, for which the viability was 101%.

Consider `CCC(=O)Nc1nc2ccccc2n1Cc1ccccc1C`, for which the viability was 65.7%.

As for `CC(=O)Nc1ccc(NC(=O)c2sc3nc4c(c(-c5ccc(C)cc5)c3c2N)CCC4)cc1`, the viability is 30.2% (active).

Regarding `Cc1ccc2cc(C#N)c(SCC(=O)NCC3CCCO3)nc2c1C` (stereo not drawn), the viability is 91.2%.

For `O=C(Cc1ccc(-n2c(=O)c3sccc3n(Cc3ccc(F)cc3)c2=O)cc1)NCc1ccco1`, the viability was 51%.

For `Cc1cccc(NC(=O)Nc2cccc(Oc3c(F)c(F)c(F)c(F)c3F)c2)c1`, the viability was 8.13% (active).

For `CCOC(=O)N1CCC(NC(=O)c2ccc3nc(N4CCOCC4)sc3c2)CC1`, the viability is 95.7%.

For the compound `O=C(Cc1ccc(-n2c(=O)[nH]c3ccccc3c2=O)cc1)N1CCN(c2cccc(Cl)c2)CC1`, the viability is 89.4%.

As to `COc1ccc(OC)c(Nc2nc(-c3ccc(O)c(O)c3)cs2)c1`, the viability was 30.8% (active).

`COc1ccc(-c2nn(-c3ccccc3)cc2C(=O)Nc2nc(CC(C)=O)ns2)cc1`: the viability is 86.5%.

On to `COc1ccc(N2CCN(C(=O)CCc3nc(-c4ccc(C)cc4)no3)CC2)cc1`, for which the viability is 98.4%.

Regarding `C=CCn1c(SCCOc2ccc(OC)cc2)nnc1C(NC(=O)c1ccc(OC)cc1)C(C)C` (stereo not drawn), the viability is 64%.

As to `Cc1cc(C(=O)OC(C)C(=O)Nc2cccc(S(=O)(=O)N3CCOCC3)c2)c(C)o1` (stereo not drawn), the viability was 102%.

For the compound `Cc1nnc(NC(=O)CCCOc2ccccc2)s1`, the viability is 93.8%.

Consider `CC1(C)NC(=O)N(CCCCSc2ccc(Cl)cc2)C1=O`, for which the viability is 79%.

As for `CCOc1ccc(NC(=O)C2CCCN(C(=O)Nc3ccccc3)C2)cc1` (stereo not drawn), the viability is 79.5%.

As for `CCOC(=O)C1=C(CN2CCc3ccccc32)NC(=O)NC1c1cccc([N+](=O)[O-])c1` (stereo not drawn), the viability is 16.4% (active).

On to `Nc1c(C(=O)NCc2ccccc2)nnn1Cc1cccc(Cl)c1`, for which the viability is 26.7% (active).

For `Cc1ccc(-c2cnc(NC(=O)CCC(=O)N(C)Cc3ccccc3)n2C)cc1`, the viability is 100%.

Take `C=CCc1ccc(OCCOc2cccc(/C=N/n3cnnc3)c2)c(OC)c1`: the viability was 80.3%.

Take `Cc1coc2c(O)cc3c(c12)OC1(N2CCCCC2)C(=O)NCCCC31` (stereo not drawn): the viability was 1.27% (active).

With `CN(C)S(=O)(=O)c1ccc(N2CCCC2)c(C(=O)NCc2ccccc2)c1`, the viability is 83.6%.

Take `C=CCn1c(SCC(=O)Nc2nc3ccccc3s2)nnc1-c1ccccc1O`: the viability was 27.4% (active).

As for `Cc1ccc(-c2noc(CSc3nnc(-c4cccs4)n3C)n2)cc1`, the viability is 98.8%.

On to `Cc1cc2nnc(SCC(=O)N3CCN(c4ccccc4)CC3)n2c(N)n1`, for which the viability was 64.4%.

Regarding `Cc1ccc2c(Cl)c(C(=O)NCCCn3ccnc3)sc2c1`, the viability is 88.9%.

Turning to `CCN(CC)CC(=O)c1c[nH]c2ccc(OC)cc12`, the viability was 77.2%.

On to `O=C(NC1CCCC1)C(c1ccccn1)N(C(=O)c1csnn1)C1CCCC1` (stereo not drawn), for which the viability is 81.2%.

On to `CCCOC(=O)c1[nH]c2c(c1C)C(=O)CC(c1cc(OC)c(OC)c(OC)c1)C2` (stereo not drawn), for which the viability is 80.3%.

On to `CCC1(C)Cc2c(sc3[nH]c(=S)n(Cc4ccccc4)c(=O)c23)CO1` (stereo not drawn), for which the viability was 25% (active).

In the case of `CCCCn1c(SCC(=O)NCCc2ccc(OC)c(OC)c2)nc2c1c(=O)n(C)c(=O)n2C`, the viability was 86.6%.

`CCOC(=O)N1CCC(N(CCOC)C(=O)Nc2ccc(C)c(C)c2)CC1`: the viability was 44.7%.

As to `CCOc1ccc(NC(=O)c2ccccc2NS(C)(=O)=O)cc1`, the viability was 94.1%.

As to `CCNc1nc(NC(C)C)nc(OCCOC(=O)c2ccccc2)n1`, the viability was 83.5%.

As to `Cc1cc(C)n(-c2nnc(C)n2NC(=O)c2cccc(Cl)c2)n1`, the viability was 88.1%.

As for `CCC(c1nnnn1Cc1ccco1)N(CCc1ccccc1)Cc1cc2cccc(C)c2[nH]c1=O` (stereo not drawn), the viability was 67.3%.

As to `O=C(c1cccc(C(=O)N2CCN(c3ccc(F)cc3)CC2)c1)N1CCN(c2ccc(F)cc2)CC1`, the viability was 70.1%.

As for `COC(=O)c1ccc(CSc2ccc3nnc(-c4ccccc4)n3n2)o1`, the viability is 71.6%.

For the compound `CCn1c(SCC(=O)NCC2CCCO2)nc2cc(S(=O)(=O)N3CCCCC3)ccc21` (stereo not drawn), the viability was 96.9%.

Turning to `Cc1ccc(-c2nc3c(cnn3-c3ccccc3)c(=O)o2)cc1`, the viability is 79.6%.

For the compound `Cc1ccc(-c2csc(SCC(=O)Nc3cc(C)on3)n2)cc1`, the viability is 87.9%.

Take `CC(OC(=O)CN1C(=O)C2CCCCC2C1=O)C(=O)Nc1ncc(Cl)cc1Cl` (stereo not drawn): the viability is 101%.

Regarding `CCCC(=O)Nc1ccc(Cl)c(NC(=O)c2ccc(Br)o2)c1`, the viability was 28.2% (active).

Take `CCc1nnc(NC(=O)CSc2nc3ccccc3c(=O)n2CCCOC)s1`: the viability is 64.5%.

Regarding `COC(CNC(=O)Cn1ncc2ccsc2c1=O)OC`, the viability was 101%.

In the case of `CCOc1ccccc1C(=O)NCc1ccco1`, the viability was 74.1%.

Consider `CCC(c1nnnn1Cc1ccco1)N(Cc1cc2cc(OC)ccc2[nH]c1=O)C1CCCCC1` (stereo not drawn), for which the viability was 76.8%.

For `O=C(CCS(=O)(=O)c1ccccc1)Nc1nc2c(s1)CCCC2`, the viability was 17.5% (active).

As to `Cc1cc(C)n(-c2cc(Oc3ccccc3)ncn2)n1`, the viability is 100%.
